Results as given in PubChem BioAssay (NCATS).
Records with an inconclusive call do not appear. The source made the active and inactive calls. Unless noted, calls follow the shape of the dose curve; as a rule, active = well fitted curve in the direction sought with a large enough effect; inconclusive = small, poorly fitted or top-dose-only effect, or another doubt; inactive = no such curve, though single readings can be large; an effect the other way counts as inactive or inconclusive.

How the values were obtained:
[1] = qHTS of Nrf2 Activators: LOPAC Validation (AID 624149)
Outline: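 AREc32_Fluc cells, 1000/well, OPTI-MEM + 5% FBS, o/n 37 deg C 5% CO2; compound pin-transfer, 24 hr 37 deg C; Steady-Glo 30 min RT, luminescence read.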

[2] = HTS Assay for Allosteric Antagonists of the Human D2 Dopamine Receptor: Hit Validation in HTRF (AID 624455)
Outline: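 HTRF read-out; cells stably expressing D1 receptor; hits scored for inhibition of D1-mediated response. Primary screen: calcium flux, force-coupled inducible Hek293 Trex D2 line, antagonism vs EC80 dopamine.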

[3] = biological target: Arylsulfatase A (Homo sapiens) (UniProt P15289); assay: qHTS screen for enhancers of Arylsulfatase A (ASA1): LOPAC Validation Assay (AID 720538)
Sequence of Arylsulfatase A (Homo sapiens) (P15289 whole entry, looked up): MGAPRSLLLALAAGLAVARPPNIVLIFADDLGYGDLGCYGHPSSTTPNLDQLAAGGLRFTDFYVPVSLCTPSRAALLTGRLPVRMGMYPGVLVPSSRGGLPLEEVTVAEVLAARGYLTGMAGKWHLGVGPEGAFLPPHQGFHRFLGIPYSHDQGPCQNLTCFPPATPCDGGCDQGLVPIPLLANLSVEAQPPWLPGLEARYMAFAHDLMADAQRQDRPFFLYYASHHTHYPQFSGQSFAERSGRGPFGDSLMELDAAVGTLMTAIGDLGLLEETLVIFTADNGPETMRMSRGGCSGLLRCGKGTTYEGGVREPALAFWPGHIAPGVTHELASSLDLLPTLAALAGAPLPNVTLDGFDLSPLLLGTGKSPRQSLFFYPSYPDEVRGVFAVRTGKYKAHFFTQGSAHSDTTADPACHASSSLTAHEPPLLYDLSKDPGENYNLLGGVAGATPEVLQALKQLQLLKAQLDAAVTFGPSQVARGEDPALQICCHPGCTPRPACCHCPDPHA
Outline: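 Enhancer assay in patient-derived MLD fibroblasts carrying ASA-I179S: 48 h compound exposure at 37 C, then 14 h room-temperature pNCS turnover (0.5 mM final) in lysis buffer. Read by fluorescence at 525/598 nm after NaOH stop.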

[4] = qHTS for Activators of Parkin Expression: LOPAC Validation Assay (NLuc Reporter) (AID 720572)
Outline: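 Cells harboring the Parkin-promoter coincidence reporter were treated for 24 h at seven concentrations. NLuc output was measured sequentially after the FLuc channel and scaled between DMSO and positive control values.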

[5] = qHTS for Activators of Parkin Expression: LOPAC Validation Assay (FLuc Reporter) (AID 720573)
Outline: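 FLuc signal from Parkin-promoter coincidence reporter neuronal cells, normalized to DMSO and positive control (100%). Cells (1,500/well) pre-incubated 24 h, then exposed to LOPAC compounds in 7-point dose response for 24 h at 37 C, 5% CO2.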

[6] = biological target: T1, Hexokinase-4 (Homo sapiens) + Glucokinase regulatory protein (Homo sapiens) (UniProt P35557+Q14397); assay: qHTS assay for inhibitors of recombinant human GCK-GKRP interaction: Diaphorase-coupled assay (AID 743205)
T1 sequence (P35557 whole entry, looked up): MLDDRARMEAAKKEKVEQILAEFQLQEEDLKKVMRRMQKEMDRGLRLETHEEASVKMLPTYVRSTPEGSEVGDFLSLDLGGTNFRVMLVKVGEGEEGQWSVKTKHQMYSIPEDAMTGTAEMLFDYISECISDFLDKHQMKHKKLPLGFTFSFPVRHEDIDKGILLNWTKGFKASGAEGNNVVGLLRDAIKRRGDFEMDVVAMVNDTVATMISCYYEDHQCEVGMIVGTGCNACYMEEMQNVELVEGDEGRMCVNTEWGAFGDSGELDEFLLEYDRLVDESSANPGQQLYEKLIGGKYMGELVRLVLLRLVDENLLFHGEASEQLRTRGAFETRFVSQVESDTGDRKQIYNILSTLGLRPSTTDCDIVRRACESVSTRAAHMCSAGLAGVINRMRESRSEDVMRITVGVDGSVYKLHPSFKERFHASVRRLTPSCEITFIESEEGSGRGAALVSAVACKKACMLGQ
T1 sequence (Q14397 whole entry, looked up): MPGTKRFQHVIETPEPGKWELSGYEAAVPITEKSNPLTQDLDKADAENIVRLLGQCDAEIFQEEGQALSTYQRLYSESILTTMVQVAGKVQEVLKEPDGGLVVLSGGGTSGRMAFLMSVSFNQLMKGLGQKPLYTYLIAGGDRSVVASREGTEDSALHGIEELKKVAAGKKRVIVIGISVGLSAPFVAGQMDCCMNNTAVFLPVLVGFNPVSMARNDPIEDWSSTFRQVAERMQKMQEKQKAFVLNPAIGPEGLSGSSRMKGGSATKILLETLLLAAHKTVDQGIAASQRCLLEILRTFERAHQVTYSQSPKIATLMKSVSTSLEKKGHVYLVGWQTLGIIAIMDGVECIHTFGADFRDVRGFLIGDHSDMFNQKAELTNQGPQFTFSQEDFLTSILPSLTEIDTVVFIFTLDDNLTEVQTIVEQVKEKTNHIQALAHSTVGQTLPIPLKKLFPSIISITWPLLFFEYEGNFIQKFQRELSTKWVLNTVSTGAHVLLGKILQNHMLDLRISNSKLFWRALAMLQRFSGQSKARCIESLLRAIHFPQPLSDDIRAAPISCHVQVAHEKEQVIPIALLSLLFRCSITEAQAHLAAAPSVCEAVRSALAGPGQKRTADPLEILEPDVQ
Outline: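 A kinetic fluorescence read (Ex 525/Em 590 nm, every minute for 30 minutes) tracked resorufin from a G6PDH-diaphorase coupled GCK reaction. It contained 10 nM GST-GCK, 10 nM FLAG-GKRP, 5 mM glucose, 0.4 mM ATP in Hepes pH 7.6. Normalized to with/without-enzyme DMSO controls.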

[7] = biological target: T1, Hexokinase-4 (Homo sapiens) + Glucokinase regulatory protein (Homo sapiens); assay: qHTS assay for inhibitors of recombinant human GCK-GKRP interaction: ADP-Glo assay (AID 743206)
Outline: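 Pin-transferred compounds meet a 15 nM GST-GCK/15 nM FLAG-GKRP/2 uM S6P mix (dispense concentrations). ATP is then added to 0.4 mM final with 5 mM glucose, and the reaction runs 60 min at room temperature. ADP is quantified luminescently.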

[8] = biological target: T1, Hexokinase-4 (Homo sapiens) + Glucokinase regulatory protein (Homo sapiens); assay: qHTS assay for inhibitors of recombinant human GCK-GKRP interaction: HTRF assay (AID 743207)
Outline: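 After 60 min equilibration at room temperature with anti-FLAG XL665 and anti-GST antibodies, FRET ratio (665/615 nm, excitation 320 nm) was read. Proteins: GST-GCK and FLAG-GKRP, each 5 nM, plus 2 uM S6P, pH 7.1 buffer; GCK-free wells define minimum signal.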

[9] = Natriuretic polypeptide receptor (hNpr1) antagonism - Pilot counterscreen GloSensor control cell line (AID 1347045; calls by dose curve)
Outline: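 HEK293 cGMP-sensor cells; 2% GloSensor reagent 2 h RT; LOPAC compounds in 1:5 titrations 30-50 min; 50 uM SNP 20 min; luminescence pre-read and post-read.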

[10] = biological target: Atrial natriuretic peptide receptor 1 (Homo sapiens) (UniProt P16066); assay: Natriuretic polypeptide receptor (hNpr1) antagonism - Pilot screen (AID 1347049; calls by dose curve;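 also: HEK293 cells with hNpr1 and GloSensor cGMP luciferase stimulated by 0.1 nM hNppA; agonist-evoked cGMP luminescence read 20 min after hNppA addition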)
Outline: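 Cells expressing receptor plus cGMP biosensor are seeded and incubated overnight at 37C, then loaded with GloSensor reagent (2% final) at room temperature for 2 h. Library compounds go on for 30 min. A pre-read precedes agonist (hNppA, 0.1 nM final) and a 20-min readout.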

[11] = biological target: T2, Tyrosine-protein phosphatase non-receptor type substrate 1 (Homo sapiens) + Leukocyte surface antigen CD47 (Homo sapiens) (UniProt P78324+Q08722); assay: CD47-SIRPalpha protein protein interaction - LANCE assay qHTS validation (AID 1347057; active = well fitted curve in the direction sought with a large enough effect in the signal ratio, with a control signal flat, not every such curve was filed as active; the % refers to the signal ratio)
T2 sequence (P78324 whole entry, looked up, the tested form may be a part): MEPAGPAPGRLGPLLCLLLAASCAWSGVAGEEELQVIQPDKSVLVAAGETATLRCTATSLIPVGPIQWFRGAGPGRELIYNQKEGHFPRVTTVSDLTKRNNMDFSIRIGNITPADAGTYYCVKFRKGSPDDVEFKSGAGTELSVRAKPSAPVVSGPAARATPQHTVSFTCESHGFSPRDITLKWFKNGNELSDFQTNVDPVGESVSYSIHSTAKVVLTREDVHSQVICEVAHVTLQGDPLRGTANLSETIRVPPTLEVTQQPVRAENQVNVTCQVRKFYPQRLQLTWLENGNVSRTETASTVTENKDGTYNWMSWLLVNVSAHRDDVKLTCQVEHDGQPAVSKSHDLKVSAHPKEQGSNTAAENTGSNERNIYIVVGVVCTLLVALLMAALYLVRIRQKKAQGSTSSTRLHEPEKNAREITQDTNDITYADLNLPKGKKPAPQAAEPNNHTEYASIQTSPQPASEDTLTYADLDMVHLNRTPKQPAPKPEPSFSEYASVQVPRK
T2 sequence (Q08722 whole entry, looked up, the tested form may be a part): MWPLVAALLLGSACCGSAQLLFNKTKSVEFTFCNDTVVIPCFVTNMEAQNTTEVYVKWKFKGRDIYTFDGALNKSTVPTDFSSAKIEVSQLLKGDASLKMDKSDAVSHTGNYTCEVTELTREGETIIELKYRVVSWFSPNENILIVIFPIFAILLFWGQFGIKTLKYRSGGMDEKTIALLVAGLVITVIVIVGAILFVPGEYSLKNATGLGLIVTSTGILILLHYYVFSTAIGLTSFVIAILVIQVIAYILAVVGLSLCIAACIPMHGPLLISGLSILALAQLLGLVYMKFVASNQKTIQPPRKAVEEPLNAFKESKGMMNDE
Outline: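 Inhibition of soluble CD47/SIRPalpha ectodomain association by titrated compounds, measured as 665/615 nm time-resolved FRET ratio after sequential 30 min room-temperature incubations.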

[12] = biological target: T2, Tyrosine-protein phosphatase non-receptor type substrate 1 (Homo sapiens) + Leukocyte surface antigen CD47 (Homo sapiens); assay: CD47-SIRPalpha protein protein interaction - HTRF assay qHTS validation (AID 1347058; active = well fitted curve in the direction sought with a large enough effect in the signal ratio, not every such curve was filed as active; the % refers to the signal ratio)
Outline: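 Soluble extracellular domains (6His-CD47, Avi-tag-biotinylated SIRPalpha) in PBS pH 7.4 with 0.05% IGEPAL CA-630. Compounds were preincubated 30 min at RT with CD47 and anti-His-Eu, then SIRPalpha and SAV-XL665 were added. TR-FRET 665/615 ratio.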

[13] = biological target: T2, Tyrosine-protein phosphatase non-receptor type substrate 1 (Homo sapiens) + Leukocyte surface antigen CD47 (Homo sapiens); assay: CD47-SIRPalpha protein protein interaction - Alpha assay qHTS validation (AID 1347059);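 also: bead proximity luminescence from CD47 binding SIRPalpha after compound preincubation with SIRPalpha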
Outline: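 In PBS (pH 7.4) with 0.05% IGEPAL CA-630, compound is preincubated with biotin-Avi-SIRPalpha ectodomain before His-CD47 ectodomain and affinity beads are added. Light-protected room-temperature incubations; AlphaScreen readout.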

[14] = biological target: Parathyroid hormone/parathyroid hormone-related peptide receptor (Homo sapiens) (UniProt Q03431); assay: qHTS for PTHR1 Agonists: Optimization Screen against the NCGC LOPAC library (AID 1347079);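 also: GloSensor cAMP luminescence in HEK-293 GP2 cells expressing human PTHR1 with IBMX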
Outline: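 Signal increase flags agonism. GP2 cells, derived from HEK-293, express human PTHR1 and a GloSensor cAMP construct.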

[15] = biological target: N-terminal Xaa-Pro-Lys N-methyltransferase 1 (Homo sapiens) (UniProt Q9BV86); assay: qHTS Assay for Inhibitors of N-terminal methyltransferase 1 (NTMT1): LOPAC validation of the NTMT1 SAHH-coupled ThioGlo3 Assay (AID 1347143);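 also: SAH from peptide methylation measured as thiol fluorescence via SAHH coupling and ThioGlo3; potency is read from the fitted curve at half-maximal effect; nearly all actives have a fitted effect of over 70% in size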
Sequence of N-terminal Xaa-Pro-Lys N-methyltransferase 1 (Homo sapiens) (Q9BV86 whole entry, looked up): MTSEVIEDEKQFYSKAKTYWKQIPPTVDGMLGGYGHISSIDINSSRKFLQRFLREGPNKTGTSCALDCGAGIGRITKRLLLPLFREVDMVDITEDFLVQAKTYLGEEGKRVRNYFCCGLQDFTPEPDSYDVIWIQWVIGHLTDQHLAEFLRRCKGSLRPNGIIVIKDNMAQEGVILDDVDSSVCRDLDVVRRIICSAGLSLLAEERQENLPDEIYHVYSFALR
Outline: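 In this qHTS pilot against the LOPAC set, 125nM NTMT1 met compounds tested at multiple concentrations, and fluorescence was normalized to background.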

[16] = qHTS to identify inhibitors of the type 1 interferon - major histocompatibility complex class I in skeletal muscle: primary screen against the NCATS LOPAC collection (AID 1347405);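 also: human myoblasts with HiBiT tag on endogenous HLA-B stimulated by IFN-beta; lytic HiBiT luminescence reporting HLA-B protein level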
Outline: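 HLA-B HiBiT myoblasts, IFN-b 4 ng/ml, dexamethasone-free medium; compounds 7-pt 1:4.3 titration, top 46 uM final; 24 h at 37 C; Nano-Glo HiBiT lytic reagent, 10 min RT, luminescence.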

[17] = Validation qHTS assay for inhibitors of Activation Induced Cytidine Deaminase (AID): UDG Counterscreen signal (AID 1347427)
Outline: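 Fluorescence at 560 nm excitation, 665 nm emission reports UDG signal after 250 mM NaOH (2x) addition and 30 min. Enzymes (AID 1 uM, UDG 2 U/mL, at 4/3x) preincubated 10 min with compound, then 4 h with 4x 250 nM DJC20/DJC23 substrate at room temperature.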

[18] = biological target: Single-stranded DNA cytosine deaminase (Homo sapiens) (UniProt Q9GZX7); assay: Validation qHTS assay for inhibitors of Activation Induced Cytidine Deaminase (AID): AID signal (AID 1347429)
Sequence of Single-stranded DNA cytosine deaminase (Homo sapiens) (Q9GZX7 whole entry, looked up): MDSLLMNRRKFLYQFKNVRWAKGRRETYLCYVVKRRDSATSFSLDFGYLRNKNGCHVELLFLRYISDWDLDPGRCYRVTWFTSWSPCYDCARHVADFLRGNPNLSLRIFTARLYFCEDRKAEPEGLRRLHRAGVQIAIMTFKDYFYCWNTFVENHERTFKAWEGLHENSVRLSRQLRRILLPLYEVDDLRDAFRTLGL
Outline: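 AID+UDG coupled FRET deamination; cpds up to 114 uM final; DJC20/DJC23 substrate, 4 hr RT; NaOH stop, 30 min RT; read Ex 540/Em 590.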

[19] = biological target: Calcium and integrin-binding protein 1 (Homo sapiens) (UniProt Q99828); assay: Validation qHTS for Identification of Calcium Integrin Binding protein 1 (CIB1) Competitor (AID 1508618)
Sequence of Calcium and integrin-binding protein 1 (Homo sapiens) (Q99828 whole entry, looked up): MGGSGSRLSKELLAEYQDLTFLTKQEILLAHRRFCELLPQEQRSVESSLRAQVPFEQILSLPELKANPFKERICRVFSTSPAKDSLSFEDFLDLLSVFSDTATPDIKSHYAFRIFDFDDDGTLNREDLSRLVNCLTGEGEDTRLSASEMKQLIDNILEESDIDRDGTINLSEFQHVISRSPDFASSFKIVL
Outline: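 In this qHTS validation, the LOPAC set (up to 114 uM) was tested for blocking CIB1 binding to a fluorescein-tagged alphaIIb peptide, with FP detection at 480/540 nm.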

[20] = Primary qHTS for small molecule stabilizers of the endoplasmic reticulum resident proteome: Secreted ER Calcium Modulated Protein (SERCaMP) assay (AID 1508630)
Outline: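 The SH-SY5Y reporter protocol was run at 3 concentrations up to 38.3 uM (primary) or 11 concentrations (follow-up): 16 h compound, 100 nM thapsigargin for 4 h, then extracellular luciferase luminescence.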

[21] = biological target: Papain (Carica papaya) (UniProt P00784); assay: Primary qHTS assay for inhibitors of the protease papain (AID 1645873);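 also: papain turnover of Z-FR-AMC read as the AMC fluorescence gain over 10 min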
Sequence of Papain (Carica papaya) (P00784 whole entry, looked up): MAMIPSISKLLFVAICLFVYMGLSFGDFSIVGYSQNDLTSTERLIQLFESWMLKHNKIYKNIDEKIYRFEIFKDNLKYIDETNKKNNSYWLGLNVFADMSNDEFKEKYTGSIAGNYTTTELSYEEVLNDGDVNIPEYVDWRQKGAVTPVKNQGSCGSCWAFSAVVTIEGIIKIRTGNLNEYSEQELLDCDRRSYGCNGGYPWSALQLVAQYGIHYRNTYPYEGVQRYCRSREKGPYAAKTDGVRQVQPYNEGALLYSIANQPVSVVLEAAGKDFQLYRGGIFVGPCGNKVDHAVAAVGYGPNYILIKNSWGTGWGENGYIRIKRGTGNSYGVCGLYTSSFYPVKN

[22] = biological target: Catechol O-methyltransferase (Homo sapiens) (UniProt P21964); assay: Confirmatory Screen for Target Class Profiling of Small Molecule Inhibitors of Methyltransferases (AID 1745852; calls by dose curve); details: MTase-Glo luminescence, SAH detection, recombinant enzyme; measured here: COMT max response; stronger effect = lower value
Sequence of Catechol O-methyltransferase (Homo sapiens) (P21964 whole entry, looked up): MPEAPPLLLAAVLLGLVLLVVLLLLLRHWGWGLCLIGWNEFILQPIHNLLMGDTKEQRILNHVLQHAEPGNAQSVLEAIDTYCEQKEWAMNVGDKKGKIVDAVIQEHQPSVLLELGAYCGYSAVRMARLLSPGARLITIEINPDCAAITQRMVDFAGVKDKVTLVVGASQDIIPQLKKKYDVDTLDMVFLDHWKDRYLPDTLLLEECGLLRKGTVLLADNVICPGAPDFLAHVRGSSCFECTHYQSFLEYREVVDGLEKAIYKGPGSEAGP

[23] = biological target: Guanidinoacetate N-methyltransferase (Homo sapiens) (UniProt Q14353); assay: as above; details: activity change, negative = inhibition: at 57.3 µM (top of the series) unless noted
[24] = biological target: Nicotinamide N-methyltransferase (Homo sapiens) (UniProt P40261); assay: as above; details: MTase-Glo luminescence, SAH detection, recombinant enzyme; measured here: NNMT max response; stronger effect = lower value
Sequence of Nicotinamide N-methyltransferase (Homo sapiens) (P40261 whole entry, looked up): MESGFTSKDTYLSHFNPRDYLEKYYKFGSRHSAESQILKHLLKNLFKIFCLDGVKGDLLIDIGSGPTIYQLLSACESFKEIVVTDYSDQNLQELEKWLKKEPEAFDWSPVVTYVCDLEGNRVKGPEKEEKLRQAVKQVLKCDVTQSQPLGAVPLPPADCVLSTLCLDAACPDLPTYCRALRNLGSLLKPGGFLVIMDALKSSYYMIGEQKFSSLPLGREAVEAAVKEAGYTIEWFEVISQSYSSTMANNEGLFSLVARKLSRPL

[25] = biological target: Phenylethanolamine N-methyltransferase (Homo sapiens) (UniProt P11086); assay: as above; details: MTase-Glo luminescence, SAH detection, recombinant enzyme; measured here: PNMT max response; stronger effect = lower value
Sequence of Phenylethanolamine N-methyltransferase (Homo sapiens) (P11086 whole entry, looked up): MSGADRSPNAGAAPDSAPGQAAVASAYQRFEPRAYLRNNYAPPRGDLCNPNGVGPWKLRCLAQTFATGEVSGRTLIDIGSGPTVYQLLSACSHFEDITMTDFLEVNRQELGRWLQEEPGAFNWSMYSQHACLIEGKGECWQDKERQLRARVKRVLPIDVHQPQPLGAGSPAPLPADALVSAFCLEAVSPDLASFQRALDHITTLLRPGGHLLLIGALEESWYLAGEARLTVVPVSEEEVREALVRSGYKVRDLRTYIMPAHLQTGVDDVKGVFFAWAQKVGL

[26] = biological target: Metallo-beta-lactamase type 2 (Klebsiella pneumoniae) (UniProt C7C422); assay: qHTS to identify inhibitors of the New Delhi Metallo-beta-lactamase (NDM): assay validation screen against the NCATS LOPAC Collection (AID 1794843);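 also: nitrocefin turnover by NDM-1 measured as 485 nm absorbance at plateau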
Sequence of Metallo-beta-lactamase type 2 (Klebsiella pneumoniae) (C7C422 whole entry, looked up): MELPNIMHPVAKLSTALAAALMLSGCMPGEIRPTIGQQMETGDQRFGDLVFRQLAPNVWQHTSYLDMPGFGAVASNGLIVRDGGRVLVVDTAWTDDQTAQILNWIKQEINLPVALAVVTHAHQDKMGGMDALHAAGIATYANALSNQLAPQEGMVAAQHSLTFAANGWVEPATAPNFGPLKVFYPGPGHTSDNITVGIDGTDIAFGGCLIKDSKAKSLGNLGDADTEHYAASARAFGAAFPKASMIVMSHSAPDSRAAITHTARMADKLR
Outline: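 Nitrocefin hydrolysis (50 uM substrate stock) by NDM-1, 2 nM final, was followed by 485 nm absorbance after compound preincubation; buffer was 50 mM HEPES pH 7.0, 1 uM ZnSO4, 0.01% Tween20.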

[27] = biological target: Glutathione peroxidase 1 (Homo sapiens) (UniProt P07203); assay: Primary qHTS Assay for Inhibitors of Recombinant Selenoprotein Glutathione Peroxidase 1 (GPX1) (AID 1845191); also: nearly all actives have a fitted effect of over 65% in size
Sequence of Glutathione peroxidase 1 (Homo sapiens) (P07203 whole entry, looked up): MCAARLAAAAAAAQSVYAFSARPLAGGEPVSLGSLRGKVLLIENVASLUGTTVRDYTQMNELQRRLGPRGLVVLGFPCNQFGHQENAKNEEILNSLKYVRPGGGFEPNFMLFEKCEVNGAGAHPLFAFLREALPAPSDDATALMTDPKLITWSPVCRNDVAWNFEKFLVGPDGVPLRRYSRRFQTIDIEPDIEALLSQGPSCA
Outline: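 GPX1 10 nM, GR 100 nM, GSH 1 mM, NADPH 0.5 mM, CHP 0.5 mM (final). 30-min cpd preincubation, RT. Ex340/Em450 read t=0, t=15 min.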

[28] = biological target: Phospholipid hydroperoxide glutathione peroxidase GPX4 (Homo sapiens) (UniProt P36969); assay: Primary qHTS Assay for Inhibitors of Recombinant Selenoprotein Glutathione Peroxidase 4 (GPX4) (AID 1845192); details: outcome: dose series up to 50 µM unless noted; also: nearly all actives have a fitted effect of over 65% in size
Sequence of Phospholipid hydroperoxide glutathione peroxidase GPX4 (Homo sapiens) (P36969 whole entry, looked up): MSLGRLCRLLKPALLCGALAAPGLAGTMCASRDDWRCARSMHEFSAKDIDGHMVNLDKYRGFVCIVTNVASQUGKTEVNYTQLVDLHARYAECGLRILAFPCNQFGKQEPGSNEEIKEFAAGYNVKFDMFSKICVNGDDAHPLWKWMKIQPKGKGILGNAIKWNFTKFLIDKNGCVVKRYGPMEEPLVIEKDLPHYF
Outline: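 qHTS, GR-coupled: GPX4 200 nM + cpd 30 min RT → GSH 1 mM, NADPH 0.5 mM, GR 100 nM → CHP 0.5 mM start; fluor 340/450 at t0 and t15 min; no-enzyme wells as control.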

CN1C2CCCC1CC(NC(=O)c1nn(C)c3ccccc13)C2 (stereo not drawn)
5.2%: activity change, negative = inhibition [23]
active: Potency [15] 56.2 µM
inactive: outcome [1] | outcome [2] | Potency [3] | outcome [4] | Potency [5] | outcome [6] | outcome [7] | outcome [8] | Potency [9] | Potency [10] | outcome [11] | outcome [12] | Potency [13] | outcome [14] | Potency [16] | outcome [17] | Potency [18] | outcome [19] | Potency [20] | Potency [21] | Potency [26] | Potency [27] | Potency [28]
4.07%: activity [25]
0.961%: activity [24]
1.32%: activity [22]
